# Results published in the supplement of paper PMC8728848.
# Many of the other results were omitted from the sample, so the strongest signals are more common in it than they were.
# Columns and labels:
# Assay in all cases: glycan array binding signal (z-score within array); higher = stronger binding
# [1] = system: Gal(b1-3)GalNAc(b1-3)Gal(a1-4)Gal(b1-4)Glc; conditions: glycan notation: IUPAC condensed, linker removed
# Outline: (§1)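 Columns mapping to the same glycan were averaged after glycan names were converted to IUPAC-condensed notation. The data come from 3228 arrays in the Consortium for Functional Glycomics database, limited to those with an available protein sequence. Binding is reported as a within-array Z-score averaged across arrays of one protein sequence and across linkers.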
# Gal(b1-2)Gal = conditions: glycan notation: IUPAC condensed, linker removed
# Outline: as §1
# Gal(a1-4)GlcNAc = conditions: glycan notation: IUPAC condensed, linker removed
# Outline: as §1
# Gal(a1-4)Gal(b1-4)Glc = conditions: glycan notation: IUPAC condensed, linker removed
# Outline: as §1
# [2] = system: Gal(b1-3)GalNAc(b1-3)Gal(b1-4)Glc; conditions: glycan notation: IUPAC condensed, linker removed
# Outline: as §1
# [3] = system: Gal(b1-3)GalNAc(a1-3)[Fuc(a1-2)]Gal(b1-4)GlcNAc; conditions: glycan notation: IUPAC condensed, linker removed
# Outline: as §1
# [4] = system: Gal(b1-3)Gal(b1-4)GlcNAc(b1-2)Man(a1-3)[Gal(b1-3)Gal(b1-4)GlcNAc(b1-2)Man(a1-6)]Man(b1-4)GlcNAc(b1-4)GlcNAc; conditions: glycan notation: IUPAC condensed, linker removed
# Outline: as §1
# Gal(b1-3)GalNAc(b1-3)Gal = conditions: glycan notation: IUPAC condensed, linker removed; mutation: R125K
# Outline: as §1
# Gal(a1-4)Gal(b1-4)GlcNAc = conditions: glycan notation: IUPAC condensed, linker removed
# Outline: as §1
# Gal(a1-6)Glc = conditions: glycan notation: IUPAC condensed, linker removed
# Outline: as §1
# PILRb (Mus musculus), Q2YSF2, sequence (Q2YSF2 entry or part of it): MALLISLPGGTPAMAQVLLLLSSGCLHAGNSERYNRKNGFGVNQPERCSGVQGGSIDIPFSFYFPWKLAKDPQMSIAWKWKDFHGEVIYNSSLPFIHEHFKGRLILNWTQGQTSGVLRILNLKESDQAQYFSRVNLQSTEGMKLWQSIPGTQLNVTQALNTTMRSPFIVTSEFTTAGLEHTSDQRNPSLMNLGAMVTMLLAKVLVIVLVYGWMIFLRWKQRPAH
# CHI3L1 (Homo sapiens), P36222, sequence (P36222 whole entry): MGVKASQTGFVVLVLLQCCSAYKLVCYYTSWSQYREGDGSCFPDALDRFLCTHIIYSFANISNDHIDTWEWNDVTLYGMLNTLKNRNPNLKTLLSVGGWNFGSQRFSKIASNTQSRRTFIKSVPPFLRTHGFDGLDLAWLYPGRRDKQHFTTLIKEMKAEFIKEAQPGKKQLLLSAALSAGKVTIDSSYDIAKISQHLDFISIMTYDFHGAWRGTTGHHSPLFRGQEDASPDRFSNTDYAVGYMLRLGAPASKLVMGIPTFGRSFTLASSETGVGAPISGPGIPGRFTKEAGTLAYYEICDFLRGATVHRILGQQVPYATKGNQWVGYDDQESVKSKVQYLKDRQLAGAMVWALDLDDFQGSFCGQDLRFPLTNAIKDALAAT
# 6RG (Lolium perenne), sequence (chain, as listed by the source): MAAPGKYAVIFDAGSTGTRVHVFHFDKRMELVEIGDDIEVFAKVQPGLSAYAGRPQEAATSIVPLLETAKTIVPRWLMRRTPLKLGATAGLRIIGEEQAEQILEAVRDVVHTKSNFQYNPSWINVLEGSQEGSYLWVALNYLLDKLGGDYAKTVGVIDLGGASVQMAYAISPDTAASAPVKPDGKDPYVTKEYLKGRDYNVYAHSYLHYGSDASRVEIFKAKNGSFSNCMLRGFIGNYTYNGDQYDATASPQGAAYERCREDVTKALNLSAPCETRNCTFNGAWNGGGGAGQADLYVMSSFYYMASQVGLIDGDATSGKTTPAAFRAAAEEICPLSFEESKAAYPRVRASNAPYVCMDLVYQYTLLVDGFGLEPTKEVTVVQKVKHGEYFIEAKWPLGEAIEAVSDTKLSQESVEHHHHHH
# PILRa (Mus musculus), Q2YSF3, sequence (Q2YSF3 entry or part of it): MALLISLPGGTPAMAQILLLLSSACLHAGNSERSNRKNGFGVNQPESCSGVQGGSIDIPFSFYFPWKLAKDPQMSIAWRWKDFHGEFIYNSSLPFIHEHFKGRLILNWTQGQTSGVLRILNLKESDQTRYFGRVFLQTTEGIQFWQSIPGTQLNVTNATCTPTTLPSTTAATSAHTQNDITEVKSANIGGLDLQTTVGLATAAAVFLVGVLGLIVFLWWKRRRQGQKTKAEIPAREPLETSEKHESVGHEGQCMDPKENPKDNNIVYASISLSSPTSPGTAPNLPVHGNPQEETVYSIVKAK
# Regenerating Gene IV (Homo sapiens), Q9BYZ8, sequence (Q9BYZ8 whole entry, looked up): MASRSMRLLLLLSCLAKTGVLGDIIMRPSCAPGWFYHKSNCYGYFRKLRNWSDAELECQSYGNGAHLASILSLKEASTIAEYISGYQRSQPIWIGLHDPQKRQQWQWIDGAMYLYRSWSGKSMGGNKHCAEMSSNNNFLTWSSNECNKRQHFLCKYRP
# C3b (Homo sapiens), P01024, sequence (P01024 23-667): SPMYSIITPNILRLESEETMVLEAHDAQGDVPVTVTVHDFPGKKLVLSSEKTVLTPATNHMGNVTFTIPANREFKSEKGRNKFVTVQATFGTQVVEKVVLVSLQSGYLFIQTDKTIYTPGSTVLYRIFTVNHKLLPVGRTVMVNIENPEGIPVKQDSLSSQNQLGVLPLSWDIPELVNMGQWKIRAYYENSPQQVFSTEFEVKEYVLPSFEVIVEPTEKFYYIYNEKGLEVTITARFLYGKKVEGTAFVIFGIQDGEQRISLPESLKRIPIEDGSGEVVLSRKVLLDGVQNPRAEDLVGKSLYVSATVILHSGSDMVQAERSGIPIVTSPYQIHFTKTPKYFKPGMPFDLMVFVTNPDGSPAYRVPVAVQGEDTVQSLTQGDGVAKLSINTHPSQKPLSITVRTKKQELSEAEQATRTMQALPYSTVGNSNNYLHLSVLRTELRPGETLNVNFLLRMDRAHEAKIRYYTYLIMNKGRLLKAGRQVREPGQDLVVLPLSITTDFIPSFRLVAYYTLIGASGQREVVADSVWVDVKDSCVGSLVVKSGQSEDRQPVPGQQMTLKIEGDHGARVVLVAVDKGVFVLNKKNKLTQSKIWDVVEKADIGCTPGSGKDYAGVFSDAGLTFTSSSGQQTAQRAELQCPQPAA
# CHT (Homo sapiens), sequence (chain, as listed by the source): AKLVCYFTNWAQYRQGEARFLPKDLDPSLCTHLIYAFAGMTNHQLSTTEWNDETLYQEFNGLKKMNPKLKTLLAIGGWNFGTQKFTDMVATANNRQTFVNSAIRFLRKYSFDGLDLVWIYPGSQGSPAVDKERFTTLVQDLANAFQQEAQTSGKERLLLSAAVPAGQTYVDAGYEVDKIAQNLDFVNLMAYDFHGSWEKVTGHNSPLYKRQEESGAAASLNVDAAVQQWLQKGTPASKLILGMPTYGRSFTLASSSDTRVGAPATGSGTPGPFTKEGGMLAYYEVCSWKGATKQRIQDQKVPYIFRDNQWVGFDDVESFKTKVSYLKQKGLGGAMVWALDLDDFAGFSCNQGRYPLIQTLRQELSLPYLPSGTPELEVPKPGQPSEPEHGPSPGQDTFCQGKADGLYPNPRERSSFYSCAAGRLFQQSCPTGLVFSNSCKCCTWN
substance,measurement,setting,value
"Regenerating Gene IV (Homo sapiens), Q9BYZ8",glycan array binding signal (z-score),[1],-0.44
"HARE (Homo sapiens), Q8WWQ8",glycan array binding signal (z-score),Gal(b1-2)Gal,-0.074
"C3b (Homo sapiens), P01024",glycan array binding signal (z-score),Gal(a1-4)GlcNAc,-0.904
6RG (Lolium perenne),glycan array binding signal (z-score),Gal(a1-4)Gal(b1-4)Glc,6.7
same,glycan array binding signal (z-score),[2],6.16
"PILRa (Mus musculus), Q2YSF3",glycan array binding signal (z-score),[3],-0.192
"Siglec-8 (Homo sapiens), Q9NYZ4",glycan array binding signal (z-score),Gal(a1-4)Gal(b1-4)Glc; mutation: R125K,0.026
same,glycan array binding signal (z-score),[4],-0.073
same,glycan array binding signal (z-score),Gal(b1-3)GalNAc(b1-3)Gal,-0.035
"PILRb (Mus musculus), Q2YSF2",glycan array binding signal (z-score),Gal(a1-4)Gal(b1-4)Glc,0.026
same,glycan array binding signal (z-score),Gal(b1-2)Gal,-0.075
same,glycan array binding signal (z-score),[4],0.382
CHT (Homo sapiens),glycan array binding signal (z-score),"Gal(a1-4)GlcNAc; mutation: D138V, E140I",0.017
"CHI3L1 (Homo sapiens), P36222",glycan array binding signal (z-score),Gal(a1-4)Gal(b1-4)GlcNAc,-0.117
same,glycan array binding signal (z-score),Gal(a1-6)Glc,-0.088
same,glycan array binding signal (z-score),Gal(b1-2)Gal,-0.006
